This passage reports growth results from PubChem BioAssay (NCI).

The panel holds about 83,000 compounds, 20% with a hit somewhere; the sample as a whole holds those more often.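 Results are percent growth after 48 hours of single-concentration exposure. 100 means growth as in untreated cells, lower positive values show inhibition; negative values down to -100 show cell death.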 Unmarked numbers belong to inactive results. The source made the active and inactive calls. Rule for the calls: active = growth percent below 10; inactive = the rest.

One experiment deals with HCT-116 colon. As to the kind of experiment: NCI-60 one-dose screen, 48 h (100 = growth as untreated, 0 = no growth, -100 = all killed). The conditions noted are these: 10 µM unless noted.
For the molecule `Clc1cccc(/C=N/Nc2nc(N/N=C/c3cccc(Cl)c3)nc(N3CCOCC3)n2)c1`, the growth was 22.8%.
Take `CCN(CC)c1ccc(/C=N/NC(=O)c2ccc(S(N)(=O)=O)cc2)c(O)c1`: the growth was 24.2%.
With `COc1ccc(/C=N/NC(=O)c2c(N)nn(C)c2Nc2ccccc2)cc1`, the growth is 15%.
For the molecule `Cc1cc(NS(=O)(=O)c2ccc(NC(=O)CSc3nc4ccccc4c(=O)n3-c3ccccc3)cc2)no1`, the growth is 94.6%.
On to `O=C(Nc1cccc(C(F)(F)F)c1)N1CCN(c2cc(-c3cn(-c4ccccc4)nc3-c3cccc(O)c3)ccn2)CC1`, for which the growth was 27.4%.
Regarding `N#Cc1nc(-c2ccccc2)oc1N1CCC(C2(C(F)(F)F)N=N2)CC1`, the growth was 104%.
The same measure, in the same setting: next, `O=C1/C(=C/c2cc(F)cc(F)c2)Cc2cc3c(cc21)OCO3`: 26.8%; `Clc1cccc(/C=N/Nc2nc(N/N=C/c3cccc(Cl)c3)nc(N3CCCCC3)n2)c1`: 97.2%; `Cn1c(SCC(=O)c2ccc(Br)cc2)nc2ccccc2c1=O`: 86.1%.
Regarding `CC(=O)C1=C(C)NC(NNc2ccccc2)=NC1c1ccc([N+](=O)[O-])cc1` (stereo not given), the growth is 85.7%.
Regarding `COc1cccc2c1[C@H](OC)[C@]13O[C@@]1(C2=O)[C@H](O)[C@H](C)[C@@](O)(C(=O)[C@@H]1O[C@H]1C)[C@@H]3O`, the growth is -26.8% (active).
Take `COc1ccc(/C=N/NC(=O)CSc2nc(-c3cnccn3)cc(-c3cccs3)c2C#N)cc1`: the growth was 22.4%.
For the molecule `CSc1ccc(/C(=N/N=C(N)N)c2ccc(F)cc2)cc1`, the growth is 6.25% (active).
In the case of `Fc1cccc(Cl)c1/C=N/Nc1nc(N/N=C/c2c(F)cccc2Cl)nc(N2CCCCC2)n1`, the growth is 19.5%.
Same read-out and setting: next, `NNc1nnc2nc(Nc3ccccc3)nc(Nc3ccc(S(N)(=O)=O)cc3)n12`: 107%; `O=C1[C@H]2Cc3c([nH]c4ccccc34)[C@H](c3ccc(Cl)cc3)N2C(=O)CN1C1CCN(CC2CCCCC2)CC1`: 5.7% (active); `Brc1cc(-c2cc(-c3ccc4c(c3)OC=CO4)[nH]n2)cs1`: 84.1%.
Take `C#C[C@]1(O)CC[C@H]2[C@@H]3CC=C4c5sc(Nc6ncccc6C)nc5CC[C@]4(C)[C@H]3CC[C@@]21C`: the growth was 7.15% (active).
As for `CNC(=O)Nc1ccc(Nc2cc(-c3ccc(-n4cccn4)cc3)[nH]n2)c(C)c1`, the growth was 107%.
With `COc1cc(C(=O)c2cc(C(C)=O)c3c(C)cccn23)cc(OC)c1OC`, the growth was 95.1%.
In the case of `O=C1Nc2ccccc2/C1=C/c1ccc(OCC(=O)c2ccccc2)cc1`, the growth is 94.4%.
For `Cn1cc(-c2nn3cc(-c4ccncc4)nc3s2)c2cc(Br)ccc21`, the growth is 25%.
Regarding `CS(=O)(=O)c1ccc(/C(=N/N=C(N)N)c2ccc(F)cc2)cc1`, the growth was 33.7%.
Take `COc1cc(-c2nc(-c3ccccc3)[nH]c2-c2ccnc(NCCCNS(=O)(=O)c3ccc(C)cc3)n2)ccc1F`: the growth was 72.3%.
With `COc1cc(NC(=O)Nc2cccc(-c3cc(=O)c4c(OC)c(OC)c(OC)cc4o3)c2)cc(OC)c1OC`, the growth is 28.9%.
In the case of `CC(C)Sc1nc(-c2ccccc2)c(C#N)c(N2CCOCC2)n1`, the growth was 43.5%.

The next experiment has as its system HCC-2998 colon. Described as above. The following applies: 10 µM unless noted.
`COc1ccc(C2CC(c3cccc(OCCCCOc4cccc(C5=NN(C(C)=O)C(c6ccc(OC)cc6)C5)c4)c3)=NN2C(C)=O)cc1` (stereo not given): the growth was 83.1%.
Consider `O=C(CSc1nc2ccccc2c(=O)n1-c1ccccc1)Nc1ccc(S(=O)(=O)Nc2nccs2)cc1`, for which the growth was 118%.
For `COC(=O)c1ccc(NC2=C(Cl)C(=O)C(C)=C(C)C2=O)cc1`, the growth is 71.1%.
Turning to `O=S(=O)(Oc1ccc(-c2cn3ccoc3n2)cc1)c1cccc(C(F)(F)F)c1`, the growth is 99.8%.
The same measure, in the same setting: next, `O=C(Nc1ccc(N2CCOCC2)cc1)Nc1ccc2c(ccn2C(=O)c2cccc(F)c2)c1`: 62.4%; `CCc1cc(OC(=O)N2CCN(CCC(C)(COC(C)(C)C)COC(C)(C)C)CC2)ccc1Nc1cc(-c2ccc(-n3cccn3)cc2)[nH]n1`: 91.5%; `COC(=O)CNC(=O)c1cccc(-c2cc(=O)c3c(OC)c(OC)c(OC)cc3o2)c1`: 100%.
For the molecule `Cc1csc(/N=C(N)/N=C(\N)c2cccs2)n1`, the growth was 116%.
Consider `C#Cc1nc(C(=O)NCCCCCCC(=O)NO)cs1`, for which the growth is 25.9%.
On to `COC(=O)c1ccc(NC2=C(Cl)C(=O)c3nc(C)ccc3C2=O)cc1`, for which the growth is 102%.
For the molecule `O=C(Nc1ccc(N=Cc2c(O)[nH]c3ccccc23)cc1)Nc1ccc(S(=O)(=O)Nc2ncccn2)cc1`, the growth is 109%.
Regarding `CSc1ccc(/C(=N/N=C(N)N)c2ccc(Cl)cc2)cc1`, the growth is -68.2% (active).
`O=c1[nH][nH]c(-c2ccc(F)cc2)c1-c1nc2ccccc2s1`: the growth is 107%.
`Clc1cccc(/C=N/Nc2nc(N/N=C/c3cccc(Cl)c3)nc(N3CCOCC3)n2)c1`: the growth is 59%.
With `CCN(CC)c1ccc(/C=N/NC(=O)c2ccc(S(N)(=O)=O)cc2)c(O)c1`, the growth is 37.3%.
Still for that read-out and setting: the same measure for `COc1ccc(/C=N/NC(=O)c2c(N)nn(C)c2Nc2ccccc2)cc1`: 59.2%; for `Cc1cc(NS(=O)(=O)c2ccc(NC(=O)CSc3nc4ccccc4c(=O)n3-c3ccccc3)cc2)no1`: 96.9%; for `O=C(Nc1cccc(C(F)(F)F)c1)N1CCN(c2cc(-c3cn(-c4ccccc4)nc3-c3cccc(O)c3)ccn2)CC1`: 86.3%.
With `N#Cc1nc(-c2ccccc2)oc1N1CCC(C2(C(F)(F)F)N=N2)CC1`, the growth is 107%.
Turning to `O=C1/C(=C/c2cc(F)cc(F)c2)Cc2cc3c(cc21)OCO3`, the growth is 65%.
For the molecule `Clc1cccc(/C=N/Nc2nc(N/N=C/c3cccc(Cl)c3)nc(N3CCCCC3)n2)c1`, the growth is 108%.
As to `Cn1c(SCC(=O)c2ccc(Br)cc2)nc2ccccc2c1=O`, the growth was 108%.
On to `CC(=O)C1=C(C)NC(NNc2ccccc2)=NC1c1ccc([N+](=O)[O-])cc1` (stereo not given), for which the growth is 97%.
Turning to `COc1cccc2c1[C@H](OC)[C@]13O[C@@]1(C2=O)[C@H](O)[C@H](C)[C@@](O)(C(=O)[C@@H]1O[C@H]1C)[C@@H]3O`, the growth was -79.3% (active).
The same measure, in the same setting: the same measure for `COc1ccc(/C=N/NC(=O)CSc2nc(-c3cnccn3)cc(-c3cccs3)c2C#N)cc1`: 79.1%; for `CSc1ccc(/C(=N/N=C(N)N)c2ccc(F)cc2)cc1`: -14.1% (active); for `Fc1cccc(Cl)c1/C=N/Nc1nc(N/N=C/c2c(F)cccc2Cl)nc(N2CCCCC2)n1`: 24.4%.
As for `NNc1nnc2nc(Nc3ccccc3)nc(Nc3ccc(S(N)(=O)=O)cc3)n12`, the growth was 104%.
On to `O=C1[C@H]2Cc3c([nH]c4ccccc34)[C@H](c3ccc(Cl)cc3)N2C(=O)CN1C1CCN(CC2CCCCC2)CC1`, for which the growth was 53.4%.
In the case of `Brc1cc(-c2cc(-c3ccc4c(c3)OC=CO4)[nH]n2)cs1`, the growth was 94.7%.
`C#C[C@]1(O)CC[C@H]2[C@@H]3CC=C4c5sc(Nc6ncccc6C)nc5CC[C@]4(C)[C@H]3CC[C@@]21C`: the growth is 28.8%.
With `CNC(=O)Nc1ccc(Nc2cc(-c3ccc(-n4cccn4)cc3)[nH]n2)c(C)c1`, the growth is 123%.
On the same count and under the same terms, next, `COc1cc(C(=O)c2cc(C(C)=O)c3c(C)cccn23)cc(OC)c1OC`: 105%.
Same read-out and setting: next, `O=C1Nc2ccccc2/C1=C/c1ccc(OCC(=O)c2ccccc2)cc1`: 105%; `Cn1cc(-c2nn3cc(-c4ccncc4)nc3s2)c2cc(Br)ccc21`: 58.9%; `CS(=O)(=O)c1ccc(/C(=N/N=C(N)N)c2ccc(F)cc2)cc1`: 90.3%.
`COc1cc(-c2nc(-c3ccccc3)[nH]c2-c2ccnc(NCCCNS(=O)(=O)c3ccc(C)cc3)n2)ccc1F`: the growth was 153%.
With `COc1cc(NC(=O)Nc2cccc(-c3cc(=O)c4c(OC)c(OC)c(OC)cc4o3)c2)cc(OC)c1OC`, the growth was 60.7%.
On to `CC(C)Sc1nc(-c2ccccc2)c(C#N)c(N2CCOCC2)n1`, for which the growth is 69.5%.
